The first assay deals with PXR homodimer (NR concentration 270 nM). Nature of the assay: PBM binding z-score (relative to random genomic background probes); higher = stronger binding; sequences stand for … in GC…GCGATTGACAGCGTAGAATGAAGG
The gist of the method: (§1)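 Regression normalization was applied to scanned fluorescence from custom Agilent 4×180K protein-binding microarrays. Before scanning, arrays were incubated 1 h with ligand-free nuclear receptor dimers, and binding was detected with antibodies against each partner (one per run). Binding z-scores use the random background probes as reference.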
The sequence GATACAGGGTCAGCTAGAGTCCAGAGTATGGAAA displayed a PBM binding z-score of -0.0221.
Consider AGGATGAGGTTAAGATCAGGGAAACAGAATACAT, for which the PBM binding z-score was determined as 1.2.
Turning to CCGAGTAGGTTATGGGGCATTCGGGCAACGGTGA, the PBM binding z-score was -0.383.
Still for that read-out and setting: as for TCATAAAGGTAAACAGGTGAAAGTCCGTAAGTTA, the figure is 0.86; as for ACAGACAGGGGAGTGAAGGTAACTCAGCTGGACG, 0.147.
In turn, CATACAGGGTCAGCTAGGCGAGAGTAGGGACGGC had a PBM binding z-score of 0.199.
Consider GCGACTGGGGCAAATCAGGTTACCATAAGGTTGG, for which the PBM binding z-score was -0.422.
Still for that read-out and setting: for ACTAGCAGGCCAAGTTTGGTTCACTCAAACAAAG the value was 0.256; for CCTAGTTTGTCAAGGTCACACACGCTATAGGTAC, 5.83.
Still for that read-out and setting: for CCTACTGGGCCAAAAGTCATTGATTCCAATGCTC the value was -0.589.
On the same count and under the same terms, as for TCTAGTTGGGCAAAGGTCACACACTCGAAATGCG, the figure is 1.26.
Turning to TCTCGGAGGACACGAAGCTCAGAGCTTTCCAGAG, the PBM binding z-score was -0.712.
Still for that read-out and setting: as for ATCTCTAGGTAACCAAGTTCAATGAATGCCGAAC, the figure is 3.6.
Still for that read-out and setting: as for ACTATTAGTTGACTTAGTGCAACCGATACGACGC, the figure is 0.128; as for CTCGACAGGTCGTGCTCAGGTGAGTATACCAAAC, -0.328; as for TCTTGTAAATCAGCAGGTTAAGAAAGCTGGCCAA, -0.284.
CCGACTGGGGCAGAAAGGTTAACATACCATCCGG gave a PBM binding z-score of -0.126.
The same measure, in the same setting: as for CCTACTGGGCCATTCAGAGGTCTTTGATCATATG, the figure is 0.0887.
The same measure, in the same setting: for CCTCGGAGGACCACAGGAGGTCAGAGCTGCCAGA the value was 0.21.
Regarding ATCTCTAGGTAAAGAGAGTTCAGTGAATGCAAAT, the PBM binding z-score amounted to 3.18.
In turn, TCTTGGAGATCAACAGGAGGTTAAGAAAGATCGA returned a PBM binding z-score of -0.208.
Still for that read-out and setting: for CCTCGGAGGAAAGAAGGTCAGAGCTGTCCGCTTT the value was -0.583.
On the same count and under the same terms, as for CCTCGGAGGACATAAGGTCAGAGCTGTCCGCTTT, the figure is -0.0342.
Take CGTCAAAGTTCAAGGTAAGGTAACAGAAAGCAGC: the PBM binding z-score came out at 1.72.
Sequence TTACCAAGGTGAAGGTCGTTGTTCCCTCTGTAGA showed a PBM binding z-score of 0.134.
The same measure, in the same setting: as for CAGCCTAGGTCAGGGCCAGTTTAGGAGGAACGTT, the figure is -0.16; as for ATGTCTAGGTAACAAGTTCAGTGAAAGAGAGGAC, 1.68; as for GGAACGAGGGAATTCGAGTTGATAGCATGGCGAT, -0.439.
Still for that read-out and setting: for CCTCGGAGGACAACAGGCGGTCAGAGCTGCCAGA the value was -0.435.
On the same count and under the same terms, as for CCTCGCAGGACAGAAGGTCAGAGCTGTCCGCTTT, the figure is -0.203; as for GCTATTAGTTGAAAGGGCAAGCGAATGATTCTCG, 0.0641; as for CCTAGCAGGCCAGGGTCACTCAAGCATTTCGCTT, -0.595.
With CGTCCTAGGTCAATGCTAGGTCAGTGAAAGCATT, the PBM binding z-score was -0.195.
Consider CCTACAGGGTCAGCTAGGCCAGAGTAGGGACGGC, for which the PBM binding z-score is -0.627.
Same read-out and setting: for TGAATGAGGTTATAAGATCATGGAACGTTGCAAA the value was -0.359; for CCTTACGGGTCAAGGTTATAGCACGGGTGGTACG, 0.367.
In turn, ACAGACATGTGAGTGAAGGTAACTCAGCTGGACG came in with a PBM binding z-score of -0.383.
Same read-out and setting: for TCTTGTAGATCAACAGGAAGTTAAGAAAGATCGA the value was -0.761; for TCACGGAGGACACGAAGGTCAGAGCTTTCCAGAG, 1.22.
Turning to GCTAGTTGGTCAGTAAAAGGTTACACACCGGTCG, the PBM binding z-score came to 0.164.

The test system of the next assay is RARa:RXR (NR concentration 270 nM, RXRa partner concentration 90 nM). The assay is described as above. The gist of the method:
as §1
Sequence GATACAGGGTCAGCTAGAGTCCAGAGTATGGAAA yielded a PBM binding z-score of 4.01.
As to AGGATGAGGTTAAGATCAGGGAAACAGAATACAT, the PBM binding z-score was 1.9.
The sequence CCGAGTAGGTTATGGGGCATTCGGGCAACGGTGA yielded a PBM binding z-score of 0.377.
The same measure, in the same setting: for TCATAAAGGTAAACAGGTGAAAGTCCGTAAGTTA the value was 1.89.
On the same count and under the same terms, as for ACAGACAGGGGAGTGAAGGTAACTCAGCTGGACG, the figure is -0.342; as for CATACAGGGTCAGCTAGGCGAGAGTAGGGACGGC, 3.05; as for GCGACTGGGGCAAATCAGGTTACCATAAGGTTGG, 0.759.
Same read-out and setting: as for ACTAGCAGGCCAAGTTTGGTTCACTCAAACAAAG, the figure is 0.113; as for CCTAGTTTGTCAAGGTCACACACGCTATAGGTAC, 4.57; as for CCTACTGGGCCAAAAGTCATTGATTCCAATGCTC, 0.273.
Sequence TCTAGTTGGGCAAAGGTCACACACTCGAAATGCG came in with a PBM binding z-score of 6.56.
TCTCGGAGGACACGAAGCTCAGAGCTTTCCAGAG showed a PBM binding z-score of -0.204.
ATCTCTAGGTAACCAAGTTCAATGAATGCCGAAC: the PBM binding z-score stood at 1.33.
On the same count and under the same terms, as for ACTATTAGTTGACTTAGTGCAACCGATACGACGC, the figure is 0.123.
For the sequence CTCGACAGGTCGTGCTCAGGTGAGTATACCAAAC, the PBM binding z-score worked out at 1.08.
On to TCTTGTAAATCAGCAGGTTAAGAAAGCTGGCCAA, for which the PBM binding z-score amounted to 0.789.
On the same count and under the same terms, for CCGACTGGGGCAGAAAGGTTAACATACCATCCGG the value was 1.95; for CCTACTGGGCCATTCAGAGGTCTTTGATCATATG, -0.471; for CCTCGGAGGACCACAGGAGGTCAGAGCTGCCAGA, 2.45.
The same measure, in the same setting: as for ATCTCTAGGTAAAGAGAGTTCAGTGAATGCAAAT, the figure is 0.79; as for TCTTGGAGATCAACAGGAGGTTAAGAAAGATCGA, 1.41.
Still for that read-out and setting: for CCTCGGAGGAAAGAAGGTCAGAGCTGTCCGCTTT the value was 1.95; for CCTCGGAGGACATAAGGTCAGAGCTGTCCGCTTT, 3.08.
As for CGTCAAAGTTCAAGGTAAGGTAACAGAAAGCAGC, the PBM binding z-score was determined as 3.78.
On the same count and under the same terms, for TTACCAAGGTGAAGGTCGTTGTTCCCTCTGTAGA the value was 1.76; for CAGCCTAGGTCAGGGCCAGTTTAGGAGGAACGTT, 1.32; for ATGTCTAGGTAACAAGTTCAGTGAAAGAGAGGAC, 0.876.
Still for that read-out and setting: for GGAACGAGGGAATTCGAGTTGATAGCATGGCGAT the value was -0.36.
Still for that read-out and setting: for CCTCGGAGGACAACAGGCGGTCAGAGCTGCCAGA the value was -0.312; for CCTCGCAGGACAGAAGGTCAGAGCTGTCCGCTTT, 1.84.
GCTATTAGTTGAAAGGGCAAGCGAATGATTCTCG returned a PBM binding z-score of 1.19.
The same measure, in the same setting: for CCTAGCAGGCCAGGGTCACTCAAGCATTTCGCTT the value was 3.17; for CGTCCTAGGTCAATGCTAGGTCAGTGAAAGCATT, 4.13; for CCTACAGGGTCAGCTAGGCCAGAGTAGGGACGGC, 2.68.
Regarding TGAATGAGGTTATAAGATCATGGAACGTTGCAAA, the PBM binding z-score was determined as 1.96.
The same measure, in the same setting: for CCTTACGGGTCAAGGTTATAGCACGGGTGGTACG the value was 4.01; for ACAGACATGTGAGTGAAGGTAACTCAGCTGGACG, -0.531.
Still for that read-out and setting: as for TCTTGTAGATCAACAGGAAGTTAAGAAAGATCGA, the figure is -0.00111.
On the same count and under the same terms, for TCACGGAGGACACGAAGGTCAGAGCTTTCCAGAG the value was 2.3; for GCTAGTTGGTCAGTAAAAGGTTACACACCGGTCG, 1.98.

The record behind these values is the supplement of paper PMC6555819.
